A selection: hits, their analogues and other compounds. The true share with any hit is near 11%.
HTT aggregate = mutant huntingtin aggregation inhibition | PC12 HttQ103-GFP aggregates, Acumen cytometry, 40 h | Potency, µM (top dose mostly 46.1 µM), without a hit: at the highest dose activity change, negative = inhibition, most hits filed as inhibitors | 1.1% of 220,000 active; note: potency is the fitted concentration of half-maximal effect; % is set by controls: 0 for no effect and ±100 for the full control effect; nearly all actives have a fitted effect of over 60% in size
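Steps: seed 1500 PC12 HTTQ103-GFP cells/well; add tebufenozide, 100 nM final; add compound titration; add ATPLite reagent; quantify GFP aggregates by laser scanning cytometry.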
PNC assembly inh = inhibitors of perinucleolar compartment assembly. AID 2417. activity change (PNC), negative = inhibition, % at 10 µM. 3.1% of 140,000 active. PC3M PTB-GFP, PNC prevalence imaging, 16 h; active compounds read low;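 active = readout at or below -70, meaning at least 70% loss of cells showing the perinucleolar compartment, a nuclear body marking cancer cells; inconclusive = readout between -30 and a set limit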;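 note: plate controls were DMSO wells for no effect and camptothecin positive control wells for full effect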
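Compounds are pinned in duplicate onto adhered PC3M cells stably expressing GFP-tagged PTB and incubated 16 h at 37 C. Cells are then fixed, nuclei stained with Hoechst, and PNC-positive cells counted.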
HPGD block = blocks human HPGD enzyme activity; P15428; purified HPGD, NADH fluorescence kinetic, PGE2 substrate; Potency, µM, without a hit: at the top dose activity change, negative = inhibition, usual class: inhibitors; 4.3% of 150,000 active; AID 894; active = well fitted inhibition curve with a large enough effect, not every such curve was filed as active; inconclusive = small, poorly fitted or top-dose-only effect, or another doubt; inactive = no such curve, though single readings can be large or run the other way; note: potency is the fitted concentration of half-maximal effect; % is set by controls: 0 for no effect and ±100 for the full control effect
Target sequence (P15428 whole entry, looked up): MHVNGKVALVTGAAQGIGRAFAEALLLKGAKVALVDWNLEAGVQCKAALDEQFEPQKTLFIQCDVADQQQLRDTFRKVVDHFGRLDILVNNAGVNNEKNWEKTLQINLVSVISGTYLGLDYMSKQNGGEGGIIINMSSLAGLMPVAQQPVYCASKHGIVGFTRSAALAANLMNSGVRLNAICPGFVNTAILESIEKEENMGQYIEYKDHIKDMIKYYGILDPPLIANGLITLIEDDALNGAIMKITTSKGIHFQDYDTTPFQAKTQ
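NADH formation kinetics: reaction with 30 uM PGE2 and 1 mM NAD+ (final), 20 nM enzyme, Tris-HCl pH 8 with Tween 20, after 15 min compound preincubation at room temperature. Fluorescence change, last versus first of five reads.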
ALDH1A1 inh = blocks purified human ALDH1A1 activity; 7.3% of 220,000 active; Potency, µM (top dose mostly 75.3 µM), without a hit: at the top dose activity, negative = inhibition, most hits filed as inhibitors; Purified ALDH1A1, NADH fluorescence, propionaldehyde substrate; P00352; active = well fitted inhibition curve with a large enough effect, not every such curve was filed as active; inconclusive = small, poorly fitted or top-dose-only effect, or another doubt; inactive = no such curve, though single readings can be large or run the other way;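 note: potency is the fitted concentration of half-maximal effect; plate controls were no enzyme wells and a reference inhibitor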
Target sequence (P00352 whole entry, looked up): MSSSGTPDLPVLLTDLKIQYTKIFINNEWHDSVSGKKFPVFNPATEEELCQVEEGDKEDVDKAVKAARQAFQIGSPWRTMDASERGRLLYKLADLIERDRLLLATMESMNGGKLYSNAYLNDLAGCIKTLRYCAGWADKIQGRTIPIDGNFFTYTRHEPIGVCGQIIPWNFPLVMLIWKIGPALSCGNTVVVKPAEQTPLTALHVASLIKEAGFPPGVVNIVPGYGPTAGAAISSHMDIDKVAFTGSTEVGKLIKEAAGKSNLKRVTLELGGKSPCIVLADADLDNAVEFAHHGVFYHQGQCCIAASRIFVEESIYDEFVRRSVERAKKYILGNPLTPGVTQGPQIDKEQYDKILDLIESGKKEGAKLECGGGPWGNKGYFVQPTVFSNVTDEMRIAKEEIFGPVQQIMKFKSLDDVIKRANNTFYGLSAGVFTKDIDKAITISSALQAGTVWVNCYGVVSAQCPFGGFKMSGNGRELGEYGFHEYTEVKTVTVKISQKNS
HTT cytoprotect = protects HTT-Q103 PC12 cells, measured by ATP; AID 1471; PC12 HTT-Q103 induced, cytoprotection, ATP luminescence, 40 h; 0.14% of 230,000 active; Potency, µM (top dose mostly 56.4 µM), without a hit: cytoprotection (ATP increase), hits mostly activators; note: potency is the fitted concentration of half-maximal effect; % of control where 0% means no effect; nearly all actives have a fitted effect of over 45% in size
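Rat PC12, Q103 Htt exon1-GFP fusion, ecdysone promoter; tebufenozide inducer 100 nM final; compound titration; qHTS, 1500 cells/well; ATPlite luminescent read.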
CBFb-RUNX1 inh = CBF-beta/RUNX1 interaction disruption; AlphaScreen CBFb-His/RUNX1-biotin binding, biochemical; Q01196+Q13951; Potency, µM (top dose mostly 59.8 µM), inactives show top-dose activity, negative = inhibition, usual class: inhibitors; 230,000 tested, under 10 active; note: % of control where 0% means no effect
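Proteins preincubated together for 20 min at RT before compound addition; 15 min later, nickel and streptavidin beads were added and left 90 min prior to AlphaScreen measurement.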
* marks the source's active call; other numbers are inactive results; ? = inconclusive; · = not tested or not shown; [ ] = another dose, or the depositor's remark. Unless noted, calls come from the whole dose curve; as a rule, active = well fitted curve in the direction sought with a large enough effect; inconclusive = small, poorly fitted or top-dose-only effect, or another doubt; inactive = no such curve, though single readings can be large; an effect the other way counts as inactive or inconclusive.

SMILES | HTT aggregate | PNC assembly inh | HPGD block | ALDH1A1 inh | HTT cytoprotect | CBFb-RUNX1 inh
Cc1cc(C)nc(N/N=C/c2ccco2)n1 | 5% | -110* | -3% | 4% | 1% | 0%
CCC(=O)Nc1ccc2c(c1)C(=O)c1ccccc1C2=O | -2% | 5 | -10% | 7.9µM* | -56% | 2%
COc1ccc(C(OCCN2CCC[C@@H](C(=O)O)C2)(c2ccc(OC)cc2)c2ccc(OC)cc2)cc1 | · | · | -1% | 4% | 14% | 3%[21.7 µM]
CCN1CCN(c2cc3c(cc2F)c(=O)c(C(=O)O)cn3C2CC2)CC1 | -2% | -115* | ? | ? | -40% | 14%
COC(=O)c1ccccc1NC(=O)CN1C(=O)C2CCCN2c2ncc(Cl)cc21 (stereo not drawn) | 0% | 4 | ? | ? | 4%[10 µM] | 13%
COC(=O)C1=C(C)N(Cc2ccccc2)C2=C3C(=O)CCCC3[C@@](O)(C(=O)OC)C(=O)N2C1c1ccccc1 (stereo partly drawn) | · | · | · | 10%[13.5 µM] | -18%[10 µM] | 10%[13.1 µM]
O=C(CNCC1CCCO1)Nc1ccc(N2CCCCCC2)cc1 (stereo not drawn) | 6% | -28 | -13% | 16µM* | -26% | 5%
CCOC(=O)/C=c1\s/c(=C\c2ccc(-c3ccccc3)cc2)c(=O)n1CC(=O)NCc1ccc2c(c1)OCO2 | 12% | 50 | 24% | ? | · | -2%
CCc1ccc2c(CN3CCN(S(=O)(=O)c4cccs4)CC3)cc(=O)oc2c1 | -11% | ? | -19% | 13µM* | 21%[1.9 µM] | 5%
Cc1cc(C(=O)C(=O)N(C)C)c(C)n1-c1ccc(Cl)cc1 | 4% | · | · | 7% | -35% | -20%
COc1ccc(CNC(=S)Nc2ccc(OC)cc2)cc1 | 0% | -2 | -17% | ? | 6%[0.074 µM] | -5%
CCCC(C)C(=O)Nc1nnc(C)s1 (stereo not drawn) | -15% | -30 | -1% | 9% | -3%[10 µM] | 4%
Cc1cccc(Cc2c(C)nc3nc(SCC(=O)NCc4ccco4)nn3c2C)c1 | 0% | 20 | 16µM* | 25µM* | -29% | -1%
Cc1ccc(NC(=O)CSc2nnc(CN3CCOCC3)n2-c2ccccc2)cc1 | -5% | ? | -6% | 3.2µM* | -7%[10 µM] | 1%
CCOC(=O)CSc1nc2c(sc(=S)n2-c2ccccc2OC)c(=O)n1Cc1ccco1 | 30% | -15 | -9% | ? | -3% | -23%
CCOc1ccc(C2C(C#N)=C(N)SC(N)=C2C#N)cc1OC | 26% | ? | 25µM* | ? | 3% | -3%
CC(=O)N1CCC(=NNc2ccc(S(N)(=O)=O)cc2[N+](=O)[O-])CC1 | 16%[9.22 µM] | · | · | · | 29%[10 µM] | 3%
Cc1ccc(OCC(=O)N2CC3(C)CC2CC(C)(C)C3)cc1 (stereo not drawn) | 7% | -100* | -13% | 5% | -2%[10 µM] | 0%
COc1ccccc1CNC(=O)/C=C/c1cc2c(cc1Br)OCO2 | 26% | ? | -17% | 12% | 4% | 1%
N[C@@H](Cc1cc(I)c(Oc2ccc(O)cc2)c(I)c1)C(=O)O | · | · | · | 1% | -30% | 9%
Cc1cc(C)n2nc(SCc3nnc(SCc4ccccc4C)s3)nc2n1 | 13µM* | ? | 25µM* | 13% | 18%[10 µM] | -2%
CCOc1ccc(C(=O)NCC2CCCO2)cc1 (stereo not drawn) | -10% | -2 | 16µM* | 5% | -25%[0.074 µM] | 3%
CCC(=O)Nc1ccc(Br)cn1 | 7%[9.22 µM] | · | · | 12% | 20%[10 µM] | 4%
CCOC(=O)C1CCCN(C(=O)c2cnn3c(C(F)(F)F)cc(-c4ccccc4)nc23)C1 (stereo not drawn) | 4% | 5 | 25µM* | ? | 0% | 11%
COc1ccc(N(CN2C(=O)c3ccccc3C2=O)C(=O)C(C)C)cc1 | -6% | ? | -7% | 11µM* | 12% | 1%
SMILES | HTT aggregate | PNC assembly inh | HPGD block | ALDH1A1 inh | HTT cytoprotect | CBFb-RUNX1 inh
COC(=O)CSc1nc(-c2ccccc2)c2c(c1C#N)CCCC2 | 17% | ? | ? | ? | -13% | 5%
CCOC(=O)N/N=C(\C)c1ccc(OC(F)F)cc1OC(F)F | -5% | -14 | -3% | 20% | 14%[10 µM] | 1%
CCN(CC)c1ccc(CN2CCCCCC2)cc1 | -1% | 16 | -14% | ? | -7% | -1%
Cc1ccc(NS(=O)(=O)c2ccc(C)c(C(=O)N3CCN(C)CC3)c2)cc1 | 15%[9.22 µM] | 9 | -5% | -3% | 10%[10 µM] | 3%
CC(=O)Nc1nc(-c2ccccc2)c(-c2ccccc2)o1 | -19% | -9 | -15% | ? | 28%[10 µM] | -5%
O=C(Cn1nnc(-c2ccc(OCc3ccccc3F)cc2)n1)N1CCOCC1 | 2% | -102* | 7% | -5% | -2%[10 µM] | -1%
C=CCSc1nc2c(c(=O)[nH]c(=O)n2C)n1Cc1ccc(C)cc1 | -8% | ? | 25µM* | -11% | 4%[10 µM] | 0%
N/C(=N\OC(=O)C(c1ccccc1)c1ccccc1)c1ccccn1 | -4% | ? | -12% | ? | -5%[10 µM] | 1%
Cc1nc(Nc2ccccc2)sc1C | 13% | · | · | 16µM* | · | 18%
Cc1cc(NC(=O)CSC2=NCCS2)no1 | 4% | -109* | 0% | -6% | -3% | 7%
COc1ccc2nc(NC(=O)c3ccc(NS(=O)(=O)c4cccs4)cc3)sc2c1 | -3% | ? | ? | ? | -2%[10 µM] | 6%
N#Cc1c(-c2ccccc2Cl)cc(-c2ccccc2)[nH]c1=S | 11%[9.22 µM] | · | · | 10µM* | -45%[1.9 µM] | -10%
COC(=O)c1c(NC(=S)Nc2ccccc2Cl)sc(C)c1C | -8% | 33 | -10% | ? | -23% | -2%
C=CCN(CC=C)C(=S)NC(=O)c1ccc(OC)c(Br)c1 | -15% | -86* | -15% | ? | -13% | 7%
COc1cc(OC)nc(NC(=O)NS(=O)(=O)c2ccc(OC(F)(F)F)cc2)n1 | 6% | -19 | -8% | 4% | -20% | 5%
O=c1cc(-c2ccc(F)cc2F)[nH]c2ccc(F)cc12 | · | · | -23% | -9%[120 µM] | ? | 6%[89.1 µM]
CC1CC(C)CN(c2cc(N(C)CCO)c([N+](=O)[O-])c3nonc23)C1 (stereo not drawn) | 13% | · | · | 11µM* | 11% | 1%
CCSc1nnc(NC(=O)c2cccnc2Cl)s1 | -14% | -14 | -10% | 25µM* | 6%[10 µM] | 4%
Fc1ccc(N=c2ssnc2Cl)c(F)c1 | ? | · | · | 2.5µM* | 12%[10 µM] | -7%
COc1cc(-c2nnc(-c3cc(OC)c(OC)c(OC)c3)o2)cc(OC)c1OC | -1% | -100* | ? | ? | 26%[10 µM] | -4%
C[C@@H]1O[C@H](O[C@@H]2C(O)[C@H](O)[C@@H](CO)O[C@H]2Oc2cc(O)c3c(=O)cc(-c4ccc(O)cc4)oc3c2)[C@H](O)[C@H](O)[C@H]1O (stereo partly drawn) | · | · | · | · | · | 19%
